From PubChem BioAssay (EPA / NIEHS)
Results filed as inconclusive are left out. Calls of active or inactive are those of the source. Rule for the calls: active = hit-call score of the fitted dose curve at least 0.9, where 1 is the maximum; inconclusive = response in the unintended direction; inactive = score below 0.9.

Assays:
[1] = biological target: human Adrenergic, Beta 3 Receptor (Adrb3), ADRB3 (gene 155) (UniProt P13945); experiment: NVS_GPCR_hAdrb3: NovaScreen (NVS) G Protein-Coupled Receptor Assay for human Adrenergic, Beta 3 Receptor (Adrb3) (AID 2283262)
Outline: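 Membranes from SK-N-MC cells pretreated with isoproterenol and 8-bromo-cAMP were used in a radioligand competitive displacement binding assay. Binding was read by filter-based scintillation counting 1 hour after dosing. Primary screening was in duplicate at 25 uM, with concentration series in follow-up.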

[2] = biological target: human Vasopressin 1A Receptor (V1A), AVPR1A (gene 552) (UniProt P37288); experiment: NVS_GPCR_hV1A: NovaScreen (NVS) G Protein-Coupled Receptor Assay for human Vasopressin 1A Receptor (V1A) (AID 2283284)
Outline: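 Cell-free radioligand displacement on human platelet preparations, 1.5 h incubation, filter-based scintillation counting. Chemicals first tested in duplicate at 25 uM; actives then run in concentration-response up to 50 uM, loss of signal fitted against DMSO.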

[3] = biological target: human Dopamine Receptor D2 (DRD2), DRD2 (gene 1813) (UniProt P14416); experiment: NVS_GPCR_hDRD2s: NovaScreen (NVS) G Protein-Coupled Receptor Assay for human Dopamine Receptor D2 (DRD2) (AID 2283266)
Outline: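 Radioligand displacement used human DRD2 membranes extracted from CHO cells and was read by filter-based scintillation counting after 1.5 hours. Primary screening was in duplicate at 25 uM. Loss of signal versus DMSO was fitted, with concentration series in follow-up.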

[4] = biological target: Muscarinic acetylcholine receptor M1 (Homo sapiens) (UniProt P11229); experiment: NVS_GPCR_hM1: NovaScreen (NVS) G Protein-Coupled Receptor Assay for human Muscarinic, M1 Receptor (AID 2283270)
Outline: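 Cell-free radioligand displacement using membrane protein extracted from CHO cells, read by filter-based scintillation counting 1 h after dosing. Loss of bound signal fitted versus DMSO; primary screen single concentration 25 uM in duplicate, actives followed by concentration series.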

[5] = biological target: human Histamine 1 Receptor (H1), HRH1 (gene 3269) (UniProt P35367); experiment: NVS_GPCR_hH1: NovaScreen (NVS) G Protein-Coupled Receptor Assay for human Histamine 1 Receptor (H1) (AID 2283268)
Outline: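 Cell-free radioligand displacement at human H1 receptor, 1 h, filter scintillation counting; primary screen 25 uM in duplicate, hits in concentration series; loss of binding fitted vs DMSO.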

[6] = biological target: D(1A) dopamine receptor (Homo sapiens) (UniProt P21728); experiment: NVS_GPCR_hDRD1: NovaScreen (NVS) G Protein-Coupled Receptor Assay for human Dopamine Receptor D1 (DRD1) (AID 2283269)
Outline: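 Cell-free radioligand binding to human DRD1 from HEK293 membranes, read 1 h after dosing by filter-based scintillation counting. Loss of signal versus DMSO baseline marks displacement. Primary screen at 25 uM single concentration in duplicate; actives followed up in concentration series.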

[7] = biological target: Muscarinic acetylcholine receptor M2 (Homo sapiens) (UniProt P08172); experiment: NVS_GPCR_hM2: NovaScreen (NVS) G Protein-Coupled Receptor Assay for human Muscarinic, M2 Receptor (AID 2283273)
Outline: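 Cell-free radioligand binding using membranes from CHO cells expressing the receptor; filter-based scintillation counting after 1 hour of compound exposure. Loss of specific binding relative to DMSO baseline; primary screen at 25 uM in duplicate, actives then run in concentration series.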

[8] = biological target: human Neurotensin Receptor (NTS), NTSR1 (gene 4923) (UniProt P30989); experiment: NVS_GPCR_hNTS: NovaScreen (NVS) G Protein-Coupled Receptor Assay for human Neurotensin Receptor (NTS) (AID 2283279)
Outline: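 Radioligand displacement on human NTSR1 protein from CHO cells, cell-free, 1 h, filter-based scintillation counting. Primary screen at 25 uM in duplicate; hits rerun in concentration-response up to 50 uM.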

[9] = tested on: rabbit Platelet Activating Factor Receptor (PAF), gene 100354046; experiment: NVS_GPCR_rabPAF: NovaScreen (NVS) G Protein-Coupled Receptor Assay for rabbit Platelet Activating Factor Receptor (PAF) (AID 2283287)
Outline: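 Rabbit platelet membrane preparation; radioligand displacement read by filter-based scintillation counting 1 h after dosing, loss of signal versus DMSO. Primary screen in duplicate at 25 uM, actives followed up in concentration series.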

[10] = biological target: human Neurokinin, NK2 Receptor, TACR2 (gene 6865) (UniProt P21452); experiment: NVS_GPCR_hNK2: NovaScreen (NVS) G Protein-Coupled Receptor Assay for human Neurokinin, NK2 Receptor (AID 2283278);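 note: actives reduce bound radioligand signal relative to DMSO baseline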
Outline: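 CHO-derived membrane protein, radioligand displacement, filter scintillation read at 4 h post-dose. Single-point 25 uM in duplicate, then concentration series for actives; DMSO as negative control.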

[11] = biological target: mouse Cholecystokinin, CCK1 Receptor (CCKA), Cckar (gene 12425) (UniProt O08786); experiment: NVS_GPCR_mCCKAPeripheral: NovaScreen (NVS) G Protein-Coupled Receptor Assay for mouse Cholecystokinin, CCK1 Receptor (CCKA) (AID 2283285)
Outline: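 Radioligand competitive displacement on mouse pancreatic membranes, 2 h incubation; filter-based scintillation counting, loss of signal versus DMSO. Single-concentration screen at 25 uM in duplicate, actives retested in concentration-response up to 50 uM.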

[12] = biological target: human Muscarinic, M4 Receptor, CHRM4 (gene 1132) (UniProt P08173); experiment: NVS_GPCR_hM4: NovaScreen (NVS) G Protein-Coupled Receptor Assay for human Muscarinic, M4 Receptor (AID 2283274)
Outline: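 Cell-free radioligand displacement using CHO-derived human M4 receptor protein, 1 h after dosing; bound radioactivity by filtration and scintillation counting. Primary screen single 25 uM duplicate, actives followed in concentration series.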

[13] = biological target: Neuropeptide Y receptor type 2 (Homo sapiens) (UniProt P49146); experiment: NVS_GPCR_hNPY2: NovaScreen (NVS) G Protein-Coupled Receptor Assay for human Neuropeptide Receptor Y2 (NPY2) (AID 2283277)
Outline: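 Radioligand binding on membranes extracted from SK-N-MC cells, cell-free, read 1 h after dosing by filter-based scintillation counting. Loss of signal vs DMSO. Primary screen in duplicate at 25 uM; actives followed up in concentration-response up to 50 uM.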

[14] = biological target: rat Serotonin, 5-Hydroxytryptamine Receptor 1 (5HT1), Non-Selective Binding, Htr1a (gene 24473) (UniProt P19327); experiment: NVS_GPCR_r5HT1_NonSelective: NovaScreen (NVS) G Protein-Coupled Receptor Assay for rat Serotonin, 5-Hydroxytryptamine Receptor 1 (5HT1), Non-Selective Binding (AID 2283286)
Outline: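 Rat cortical membranes, radioligand displacement, 1 h incubation, read by filter scintillation. Primary screen in duplicate at 25 uM. Hits (e.g. ≥30% inhibition) went to concentration-response up to 50 uM, fitted as loss of binding versus DMSO.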

[15] = biological target: human Leukotriene B4 Receptor 1 (LTB4-BLT1), LTB4R (gene 1241) (UniProt Q15722); experiment: NVS_GPCR_hLTB4_BLT1: NovaScreen (NVS) G Protein-Coupled Receptor Assay for human Leukotriene B4 Receptor 1 (LTB4-BLT1) (AID 2283271)
Outline: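 Radioligand displacement binding on receptor extracted from human neutrophils, cell-free, 1 h after dosing; filter-based scintillation counting. Primary screen in duplicate at 25 uM, actives retested in concentration-response up to 50 uM; loss of signal versus DMSO.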

[16] = biological target: human Neuropeptide Receptor Y1 (NPY1), NPY1R (gene 4886) (UniProt P25929); experiment: NVS_GPCR_hNPY1: NovaScreen (NVS) G Protein-Coupled Receptor Assay for human Neuropeptide Receptor Y1 (NPY1) (AID 2283276)
Outline: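 Cell-free radioligand binding using receptor extracted from SK-N-MC cells, 1 h incubation, filter-based scintillation counting. Primary screen single concentration 25 uM in duplicate; actives followed in concentration series. Loss of bound signal scored versus DMSO.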

[17] = biological target: Muscarinic acetylcholine receptor M3 (Homo sapiens) (UniProt P20309); experiment: NVS_GPCR_hM3: NovaScreen (NVS) G Protein-Coupled Receptor Assay for human Muscarinic, M3 Receptor (AID 2283272)
Outline: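 Radioligand displacement binding on human M3 receptor in CHO-derived membranes, 1 h incubation, filter-based scintillation counting. Primary screen in duplicate at 25 uM; actives followed up in concentration series; loss of signal versus DMSO.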

[18] = biological target: human Thromboxane A2 Receptor (TXA2), TBXA2R (gene 6915) (UniProt P21731); experiment: NVS_GPCR_hTXA2: NovaScreen (NVS) G Protein-Coupled Receptor Assay for human Thromboxane A2 Receptor (TXA2) (AID 2283282);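 note: actives reduce bound radioligand signal relative to DMSO baseline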
Outline: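 Biochem binding, human platelets, cell-free; competitive radioligand displacement; 1 h; filter radiodetection. 25 uM duplicate primary, conc. series secondary; DMSO neg. ctrl.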

Chain of Muscarinic acetylcholine receptor M3 (Homo sapiens) (P20309 whole entry, looked up): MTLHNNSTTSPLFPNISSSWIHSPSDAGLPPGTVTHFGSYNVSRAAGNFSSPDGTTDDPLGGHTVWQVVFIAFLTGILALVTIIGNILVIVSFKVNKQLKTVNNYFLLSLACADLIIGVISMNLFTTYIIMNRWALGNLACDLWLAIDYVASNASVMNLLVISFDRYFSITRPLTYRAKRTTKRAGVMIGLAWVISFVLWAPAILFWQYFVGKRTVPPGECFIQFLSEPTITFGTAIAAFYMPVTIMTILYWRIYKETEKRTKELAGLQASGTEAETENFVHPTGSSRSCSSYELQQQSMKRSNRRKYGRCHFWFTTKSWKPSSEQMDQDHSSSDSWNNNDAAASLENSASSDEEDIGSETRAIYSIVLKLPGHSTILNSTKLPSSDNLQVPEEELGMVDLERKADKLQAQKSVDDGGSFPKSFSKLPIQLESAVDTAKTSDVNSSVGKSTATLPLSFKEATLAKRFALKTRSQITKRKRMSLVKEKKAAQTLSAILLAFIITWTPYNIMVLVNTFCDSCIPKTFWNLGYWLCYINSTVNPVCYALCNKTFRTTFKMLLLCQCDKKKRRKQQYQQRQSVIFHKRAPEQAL
Chain of mouse Cholecystokinin, CCK1 Receptor (CCKA), Cckar (gene 12425) (O08786 whole entry, looked up): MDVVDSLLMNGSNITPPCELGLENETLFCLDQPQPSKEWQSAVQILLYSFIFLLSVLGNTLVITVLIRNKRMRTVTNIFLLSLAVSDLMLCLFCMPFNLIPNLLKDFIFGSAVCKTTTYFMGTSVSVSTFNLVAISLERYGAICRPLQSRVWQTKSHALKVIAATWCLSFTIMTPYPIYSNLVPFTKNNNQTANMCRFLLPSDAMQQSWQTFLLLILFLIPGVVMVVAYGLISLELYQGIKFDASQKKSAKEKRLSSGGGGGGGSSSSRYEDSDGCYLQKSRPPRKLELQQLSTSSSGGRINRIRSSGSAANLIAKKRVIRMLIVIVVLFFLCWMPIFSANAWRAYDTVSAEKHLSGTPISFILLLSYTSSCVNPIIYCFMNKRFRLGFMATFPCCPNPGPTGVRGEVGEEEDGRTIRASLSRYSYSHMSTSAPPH
Chain of human Muscarinic, M4 Receptor, CHRM4 (gene 1132) (P08173 whole entry, looked up): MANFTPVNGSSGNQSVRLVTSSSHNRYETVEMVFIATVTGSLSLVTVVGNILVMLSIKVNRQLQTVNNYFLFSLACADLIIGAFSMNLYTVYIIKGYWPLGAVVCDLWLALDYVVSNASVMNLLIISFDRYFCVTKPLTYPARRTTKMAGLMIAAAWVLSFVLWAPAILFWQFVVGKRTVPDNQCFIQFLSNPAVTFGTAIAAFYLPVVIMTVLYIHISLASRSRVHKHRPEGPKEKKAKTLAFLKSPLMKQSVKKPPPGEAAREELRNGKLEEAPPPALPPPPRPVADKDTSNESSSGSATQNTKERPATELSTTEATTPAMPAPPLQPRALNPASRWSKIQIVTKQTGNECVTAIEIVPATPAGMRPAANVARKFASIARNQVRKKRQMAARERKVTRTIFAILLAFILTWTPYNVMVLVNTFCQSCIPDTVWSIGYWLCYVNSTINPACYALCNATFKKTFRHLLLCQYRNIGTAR
Chain of human Neurokinin, NK2 Receptor, TACR2 (gene 6865) (P21452 whole entry, looked up): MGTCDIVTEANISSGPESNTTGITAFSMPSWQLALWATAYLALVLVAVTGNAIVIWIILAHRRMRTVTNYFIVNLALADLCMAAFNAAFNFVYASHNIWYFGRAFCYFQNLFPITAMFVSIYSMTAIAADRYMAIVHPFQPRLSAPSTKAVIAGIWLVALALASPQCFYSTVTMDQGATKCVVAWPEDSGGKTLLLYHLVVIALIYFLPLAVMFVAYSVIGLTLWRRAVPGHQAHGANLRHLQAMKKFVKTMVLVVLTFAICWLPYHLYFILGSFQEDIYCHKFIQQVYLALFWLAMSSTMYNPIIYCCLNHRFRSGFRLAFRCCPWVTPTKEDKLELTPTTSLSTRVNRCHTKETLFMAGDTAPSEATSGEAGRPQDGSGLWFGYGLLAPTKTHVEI
Chain of Muscarinic acetylcholine receptor M2 (Homo sapiens) (P08172 whole entry, looked up): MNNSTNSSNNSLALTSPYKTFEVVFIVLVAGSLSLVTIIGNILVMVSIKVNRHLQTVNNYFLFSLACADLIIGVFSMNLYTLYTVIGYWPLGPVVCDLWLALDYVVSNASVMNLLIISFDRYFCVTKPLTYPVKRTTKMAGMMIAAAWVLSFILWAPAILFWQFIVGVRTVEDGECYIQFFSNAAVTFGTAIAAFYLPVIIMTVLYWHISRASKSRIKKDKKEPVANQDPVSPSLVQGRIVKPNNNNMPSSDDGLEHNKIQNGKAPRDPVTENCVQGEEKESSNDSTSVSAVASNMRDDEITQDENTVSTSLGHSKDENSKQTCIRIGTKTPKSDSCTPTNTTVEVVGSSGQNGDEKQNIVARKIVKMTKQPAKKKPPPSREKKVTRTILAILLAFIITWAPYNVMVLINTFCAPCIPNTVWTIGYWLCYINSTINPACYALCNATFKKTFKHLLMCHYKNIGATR
Chain of human Adrenergic, Beta 3 Receptor (Adrb3), ADRB3 (gene 155) (P13945 whole entry, looked up): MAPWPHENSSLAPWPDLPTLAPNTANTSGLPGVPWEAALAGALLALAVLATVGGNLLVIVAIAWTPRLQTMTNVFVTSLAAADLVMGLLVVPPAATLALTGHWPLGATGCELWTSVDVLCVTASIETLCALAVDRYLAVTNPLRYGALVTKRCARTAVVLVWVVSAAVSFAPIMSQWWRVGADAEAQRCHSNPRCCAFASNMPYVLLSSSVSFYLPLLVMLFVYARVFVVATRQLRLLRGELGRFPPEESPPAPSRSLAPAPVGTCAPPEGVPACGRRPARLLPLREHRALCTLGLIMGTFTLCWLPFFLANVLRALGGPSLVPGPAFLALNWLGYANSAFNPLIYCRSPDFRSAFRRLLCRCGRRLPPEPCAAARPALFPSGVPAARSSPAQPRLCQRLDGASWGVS
Chain of human Neurotensin Receptor (NTS), NTSR1 (gene 4923) (P30989 whole entry, looked up): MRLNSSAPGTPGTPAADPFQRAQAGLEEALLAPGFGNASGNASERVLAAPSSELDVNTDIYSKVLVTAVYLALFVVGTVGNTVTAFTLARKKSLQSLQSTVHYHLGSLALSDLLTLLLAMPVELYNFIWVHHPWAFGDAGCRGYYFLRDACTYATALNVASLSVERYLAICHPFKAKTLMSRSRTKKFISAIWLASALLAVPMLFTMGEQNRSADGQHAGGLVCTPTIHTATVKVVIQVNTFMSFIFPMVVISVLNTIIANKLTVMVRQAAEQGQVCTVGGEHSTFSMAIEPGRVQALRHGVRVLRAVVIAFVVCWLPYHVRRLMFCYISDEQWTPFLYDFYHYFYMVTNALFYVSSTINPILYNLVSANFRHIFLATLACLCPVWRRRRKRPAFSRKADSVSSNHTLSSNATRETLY
Chain of Neuropeptide Y receptor type 2 (Homo sapiens) (P49146 whole entry, looked up): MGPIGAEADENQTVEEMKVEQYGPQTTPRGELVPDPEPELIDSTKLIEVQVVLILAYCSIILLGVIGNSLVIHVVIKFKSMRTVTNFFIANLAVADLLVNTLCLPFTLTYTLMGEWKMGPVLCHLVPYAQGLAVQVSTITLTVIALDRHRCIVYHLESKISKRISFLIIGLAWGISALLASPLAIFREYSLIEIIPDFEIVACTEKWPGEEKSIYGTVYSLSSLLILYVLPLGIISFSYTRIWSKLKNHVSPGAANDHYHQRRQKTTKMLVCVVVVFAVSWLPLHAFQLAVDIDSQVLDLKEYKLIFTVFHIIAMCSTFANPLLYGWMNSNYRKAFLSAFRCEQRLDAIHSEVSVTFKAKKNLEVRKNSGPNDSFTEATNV
Chain of rat Serotonin, 5-Hydroxytryptamine Receptor 1 (5HT1), Non-Selective Binding, Htr1a (gene 24473) (P19327 whole entry, looked up): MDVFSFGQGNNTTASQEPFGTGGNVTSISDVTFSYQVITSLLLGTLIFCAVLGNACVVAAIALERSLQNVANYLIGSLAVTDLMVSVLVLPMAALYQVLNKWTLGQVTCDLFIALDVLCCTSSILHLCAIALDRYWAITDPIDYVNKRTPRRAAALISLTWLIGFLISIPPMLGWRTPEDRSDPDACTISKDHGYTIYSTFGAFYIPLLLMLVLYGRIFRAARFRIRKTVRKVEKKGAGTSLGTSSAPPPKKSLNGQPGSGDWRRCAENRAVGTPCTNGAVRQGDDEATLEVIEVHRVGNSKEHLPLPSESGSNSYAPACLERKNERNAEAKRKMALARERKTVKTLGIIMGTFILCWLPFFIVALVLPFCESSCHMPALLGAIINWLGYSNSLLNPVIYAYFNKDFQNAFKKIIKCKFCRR
Chain of human Leukotriene B4 Receptor 1 (LTB4-BLT1), LTB4R (gene 1241) (Q15722 whole entry, looked up): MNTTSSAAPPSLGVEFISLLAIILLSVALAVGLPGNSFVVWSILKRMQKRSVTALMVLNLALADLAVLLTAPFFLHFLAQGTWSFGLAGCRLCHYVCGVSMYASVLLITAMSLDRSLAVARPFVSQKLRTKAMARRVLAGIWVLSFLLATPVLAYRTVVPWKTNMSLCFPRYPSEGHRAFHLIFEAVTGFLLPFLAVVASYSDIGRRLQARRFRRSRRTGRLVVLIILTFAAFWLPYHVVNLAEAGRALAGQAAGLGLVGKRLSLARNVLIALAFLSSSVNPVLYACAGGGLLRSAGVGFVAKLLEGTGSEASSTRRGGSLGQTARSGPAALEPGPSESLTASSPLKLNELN
Chain of human Dopamine Receptor D2 (DRD2), DRD2 (gene 1813) (P14416 whole entry, looked up): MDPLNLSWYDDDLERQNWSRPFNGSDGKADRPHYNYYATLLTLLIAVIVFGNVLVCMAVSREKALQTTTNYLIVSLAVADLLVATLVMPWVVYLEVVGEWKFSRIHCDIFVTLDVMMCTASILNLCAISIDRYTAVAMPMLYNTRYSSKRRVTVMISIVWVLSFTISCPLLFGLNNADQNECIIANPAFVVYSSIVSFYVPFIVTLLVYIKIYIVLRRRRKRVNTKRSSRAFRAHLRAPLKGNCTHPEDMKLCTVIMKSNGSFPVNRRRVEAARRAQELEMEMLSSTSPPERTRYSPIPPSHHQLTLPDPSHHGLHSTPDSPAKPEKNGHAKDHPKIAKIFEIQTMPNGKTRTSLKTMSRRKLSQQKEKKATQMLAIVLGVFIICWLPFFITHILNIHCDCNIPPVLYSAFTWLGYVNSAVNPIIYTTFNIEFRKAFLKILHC

CN/C(=N\[N+](=O)[O-])NCc1cnc(Cl)s1
outcome [1]: inactive | outcome [2]: inactive

O=C(O)c1c(Cl)ccc2cc(Cl)cnc12
outcome [1]: inactive

OC(c1ccc(Cl)cc1)(c1ccc(Cl)cc1)C(Cl)(Cl)Cl
outcome [3]: inactive

COC(=O)NS(=O)(=O)c1ccc(N)cc1
outcome [4]: inactive

CCOP(=O)(OCC)Oc1nc(Cl)c(Cl)cc1Cl
outcome [5]: inactive | outcome [6]: inactive | outcome [7]: inactive

COP(=O)(OC)O/C(C)=C/C(=O)N(C)C
outcome [8]: inactive

CCCC(=NOCC)C1=C(O)CC(CC(C)SCC)CC1=O (stereo not drawn)
outcome [9]: inactive

CC1(C)C(C(=O)OC(C#N)c2cccc(Oc3ccccc3)c2)C1(C)C (stereo not drawn)
outcome [10]: inactive | outcome [11]: inactive

COCC(=O)N(c1c(C)cccc1C)C(C)C(=O)OC (stereo not drawn)
outcome [9]: inactive

CCNC(=O)NC(=O)C(C#N)=NOC
outcome [12]: inactive

N#Cc1c(Cl)cccc1Cl
outcome [12]: inactive

CC1(C)CON(Cc2ccccc2Cl)C1=O
outcome [9]: inactive

O=C(Nc1ccccc1-c1ccc(Cl)cc1)c1cccnc1Cl
outcome [8]: inactive

N#CN=C1SCCN1Cc1ccc(Cl)nc1
outcome [13]: inactive

CCNP(=S)(OC)O/C(C)=C/C(=O)OC(C)C (stereo not drawn)
outcome [7]: inactive | outcome [13]: inactive

CCOc1nc(F)cc2nc(S(=O)(=O)Nc3c(Cl)cccc3Cl)nn12
outcome [10]: inactive

CC1(C)CCC(=Cc2ccc(Cl)cc2)C1(O)Cn1cncn1 (stereo not drawn)
outcome [14]: inactive

COc1cc(Cl)c(OC)cc1Cl
outcome [14]: inactive

CCCCC(O)(Cn1cncn1)c1ccc(Cl)cc1Cl (stereo not drawn)
outcome [15]: inactive | outcome [7]: inactive | outcome [16]: inactive | outcome [11]: inactive

CS(=O)(=O)c1cc(C(F)(F)F)ccc1C(=O)c1cnoc1C1CC1
AC50 [9]: 19.1 µM (active)

CC(C)(C)C(=O)C(Oc1ccc(Cl)cc1)n1cncn1 (stereo not drawn)
AC50 [15]: 11.8 µM (active) | outcome [17]: inactive | AC50 [7]: 4.96 µM (active) | outcome [12]: inactive

Nc1c(Cl)c(Cl)nc(C(=O)O)c1Cl
outcome [9]: inactive

CC(C)N1C(=O)N(c2ccccc2)CSC1=NC(C)(C)C
outcome [9]: inactive

CCOC(=O)C(C)OC(=O)c1cc(Oc2ccc(C(F)(F)F)cc2Cl)ccc1[N+](=O)[O-] (stereo not drawn)
outcome [11]: inactive

Cc1c(COC(=O)[C@@H]2[C@H](/C=C(\Cl)C(F)(F)F)C2(C)C)cccc1-c1ccccc1
outcome [10]: inactive

CCN(CC)C(=O)C(C)Oc1cccc2ccccc12 (stereo not drawn)
outcome [18]: inactive

Cc1cc(C)nc(Nc2ccccc2)n1
AC50 [17]: 12.4 µM (active) | AC50 [7]: 4.96 µM (active) | AC50 [12]: 14.9 µM (active)

CCSC(=O)N1CCCCCC1
AC50 [17]: 8.57 µM (active) | AC50 [7]: 6.85 µM (active) | AC50 [12]: 4.96 µM (active)
